How the values were obtained:
[1] = system: Human papillomavirus type 1a protein E7 (residues 44-93); experiment: HPV1a E7 fragment binders on microarrays, primary screen, biochemical, small-molecule microarray, residues 44-93, 635 nm fluorescence (AID 1108); conditions: small-molecule microarray binding, fluorescence 635 nm; higher = more signal;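 note: E7 fragment applied at 1 µg/mL in TBST for 1 h at 4 C; score combines spot fluorescence with its signal to noise ratio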
[2] = modulators of HCV replicon luciferase signal, primary screen, HCV replication inhibitor project, Huh7 cells, luciferase reporter (AID 1109); conditions: 48 h, higher = more signal;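 note: huh7 hepatoma cells harbouring a luciferase neomycin HCV replicon reporter; luciferase luminescence as measure of HCV replicon replication; test concentration not given here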
[3] = target: Left-right determination factor 2 (Homo sapiens) (UniProt O00292); experiment: LEFTY2 binders on small-molecule microarrays, primary screen, biochemical, small-molecule microarray, 635 nm fluorescence scan (AID 1110); conditions: LEFTY2 binding, higher = more signal
[4] = target: Calmodulin-1 (Homo sapiens) (UniProt P0DP23); experiment: CALM1 binders on microarrays, EGTA buffer, profiling panel, biochemical, small-molecule microarray, Cy5-labelled CALM1 (AID 1111); conditions: Cy5-CALM1 binding fluorescence, higher = more signal;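 note: labelled calmodulin applied in Tris saline Tween buffer holding calcium plus EGTA and DTT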
[5] = target: Calmodulin-1 (Homo sapiens) (UniProt P0DP23); experiment: calcium-bound CALM1 binders on microarrays, profiling panel, artefact control for SMM control-protein annotation, biochemical, small-molecule microarray, Cy5-labelled CALM1, plus calcium (AID 1112); conditions: Cy5-CALM1 binding fluorescence, higher = more signal;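 note: score merges spot fluorescence with signal to noise from triplicate slides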
[6] = small-molecule microarray binders of probe aWnt5a, primary screen, biochemical, biotinylated probe, 635/667 nm fluorescence (AID 1113); conditions: higher = more signal;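 note: score merges 667 nm fluorescence intensity with signal-to-noise per printed feature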
[7] = small-molecule microarray binders of probe aShh, primary screen, biochemical, biotinylated probe, 635/667 nm fluorescence (AID 1114); conditions: higher = more signal;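 note: probe is biotin-labelled aShh protein from a stem cell growth factor screen; measures binding of labelled protein to compounds printed on the slide; score merges feature fluorescence at 667 nm with signal-to-noise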
[8] = small-molecule microarray binders of probe aNog, primary screen, biochemical, biotinylated probe, 635/667 nm fluorescence (AID 1115); conditions: higher = more signal;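 note: probe is biotinylated aNog protein used at 0.15 µg/mL for 1 h at 4 C; z-score combines 667 nm fluorescence of each spot with its signal to noise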
[9] = target: Torsin-1A-interacting protein 1 (Homo sapiens) (UniProt Q5JTV8); experiment: LAP1 binders from COS7 cell lysate, primary screen, small-molecule microarray, 635/667 nm fluorescence (AID 1116); conditions: COS7-hLAP1 lysate binding, 635 nm fluorescence, higher = more signal
[10] = target: Alpha-bungarotoxin (Bungarus multicinctus) (UniProt P60615); experiment: alpha-bungarotoxin binders on microarray, profiling panel, artefact control for SMM control protein annotation, biochemical, small-molecule microarray, Alexa647 label, 635/667 nm fluorescence (AID 1117); conditions: alpha-BTX-A647 binding fluorescence, higher = more signal
Sequence of Alpha-bungarotoxin (Bungarus multicinctus) (P60615 whole entry, looked up): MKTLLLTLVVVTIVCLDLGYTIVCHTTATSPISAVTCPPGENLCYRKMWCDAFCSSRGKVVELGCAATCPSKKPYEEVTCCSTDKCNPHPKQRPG

Sequence of Torsin-1A-interacting protein 1 (Homo sapiens) (Q5JTV8 whole entry, looked up): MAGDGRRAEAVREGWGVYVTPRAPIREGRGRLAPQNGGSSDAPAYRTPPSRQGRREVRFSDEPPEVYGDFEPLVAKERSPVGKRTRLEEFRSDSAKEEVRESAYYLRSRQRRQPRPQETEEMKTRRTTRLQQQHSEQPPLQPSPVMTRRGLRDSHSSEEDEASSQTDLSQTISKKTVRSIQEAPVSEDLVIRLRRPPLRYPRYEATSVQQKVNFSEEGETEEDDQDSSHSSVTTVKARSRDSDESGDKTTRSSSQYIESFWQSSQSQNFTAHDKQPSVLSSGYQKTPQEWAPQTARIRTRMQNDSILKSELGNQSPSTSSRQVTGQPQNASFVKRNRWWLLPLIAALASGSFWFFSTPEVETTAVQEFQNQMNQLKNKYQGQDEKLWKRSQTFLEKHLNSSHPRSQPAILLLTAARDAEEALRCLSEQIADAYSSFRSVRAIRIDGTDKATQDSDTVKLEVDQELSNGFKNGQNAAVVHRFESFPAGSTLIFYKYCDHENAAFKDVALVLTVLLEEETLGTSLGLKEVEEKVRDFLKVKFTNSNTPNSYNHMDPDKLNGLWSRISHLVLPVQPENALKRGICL
Sequence of Left-right determination factor 2 (Homo sapiens) (O00292 whole entry, looked up): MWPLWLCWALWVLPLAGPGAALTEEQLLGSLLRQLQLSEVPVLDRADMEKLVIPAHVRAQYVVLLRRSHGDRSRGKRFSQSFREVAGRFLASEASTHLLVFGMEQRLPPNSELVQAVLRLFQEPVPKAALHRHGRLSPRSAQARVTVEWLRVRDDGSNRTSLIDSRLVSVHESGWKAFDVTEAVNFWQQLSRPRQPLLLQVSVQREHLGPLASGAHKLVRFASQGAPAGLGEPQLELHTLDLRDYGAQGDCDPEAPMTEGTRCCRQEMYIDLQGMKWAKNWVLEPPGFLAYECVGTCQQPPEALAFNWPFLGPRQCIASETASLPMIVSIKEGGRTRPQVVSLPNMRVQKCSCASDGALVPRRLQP

SMILES | composite z-score [1] | z-score [2] | composite z-score [3] | composite z-score [4] | composite z-score [5] | composite z-score [6] | composite z-score [7] | composite z-score [8] | composite z-score [9] | composite z-score [10]
NC(=O)N1C(=O)C2C(C1=O)C1C=C(CCCO)C2C(C2CC2)N1Cc1cccc(OC(F)(F)F)c1 (stereo not given) | 0.504 | -1.4 | -0.219 | -0.143 | 0.2 | -0.173 | -0.138 | 0.56 | 0.691 | -0.187
C=C(C(=O)CC[C@@H](OC(=O)c1ccccc1-c1ccccc1C(=O)O)c1ccccc1OCCO)C(C)C | 1.38 | -2.63 | 0.355 | 0.0583 | -0.7 | -0.0405 | 0.232 | -0.409 | 0.202 | 1.05
C[C@]1(C(=O)NCC(F)(F)F)c2ccccc2C(=O)N(Cc2ccccc2)[C@H]1c1ccc(CO)cc1 | -0.0857 | -0.501 | -0.722 | -0.21 | 0.799 | -0.287 | -0.147 | -0.0799 | 0.015 | -0.553
[N-]=[N+]=NCc1ccccc1[C@H]1OC(c2ccc(OCCCO)cc2)=N[C@@]1(Cc1ccccc1)C(=O)NCCN1CCOCC1 | -0.442 | -1.62 | 0.293 | 0.572 | -0.138 | 0.0711 | 0.0088 | 1.97 | 1.28 | 1.78
C=C[C@@H](C)[C@H](O)c1ccc(OCCO)cc1 | -0.355 | 0.27 | -2.31 | -0.912 | 0.521 | -0.262 | -0.289 | -0.446 | -0.73 | -1.16
COCC1C2CC[C@H]3C(OCc4ccc(OC)cc4)OC[C@]4(C)[C@H]3C2=C(CN4C(=O)OC(C)(C)C)[C@H](C)C1COC (stereo not given in full) | 1.4 | -0.733 | 0.366 | 2.47 | 0.671 | -0.0134 | 0.0898 | -0.373 | 0.782 | 1.14
CC(C)C[C@@H]1NC(=O)CNC(=O)[C@@]23C(=O)N[C@@H](Cc4ccccc4)C2[C@H](C)[C@@]2(C)O[C@H]2C3/C=C/C/C=C\CNC1=O (stereo not given in full) | 1.39 | -0.275 | 0.6 | -0.263 | -0.825 | -0.147 | -0.388 | -0.177 | 0.625 | 0.985
CCOC(=O)C1=CCN(S(=O)(=O)c2ccc(C)cc2)C1c1ccccc1 (stereo not given) | 0.666 | -3.27 | 0.564 | -0.263 | -0.197 | -0.0346 | 0.0204 | 0.46 | 0.553 | 0.848
COCCOC(=O)N1C(=O)[C@@]2(c3cc(C#CC4(O)CCCCCC4)ccc31)[C@H](C(=O)N1CCN(c3ncccn3)CC1)[C@H]1C(=O)O[C@H](c3ccccc3)[C@H](c3ccccc3)N1[C@@H]2c1ccccc1OCCO | 1.37 | -2.22 | 1.2 | 0.348 | 0.0618 | -0.184 | 0.116 | -0.263 | 0.334 | 0.684
COCCOC(=O)N1C(=O)[C@@]2(c3cc(C#Cc4ccc(OC)cc4)ccc31)[C@H](c1ccc(OCCO)cc1)N1[C@H](c3ccccc3)[C@H](c3ccccc3)OC(=O)[C@H]1[C@@H]2C(=O)Nc1nc2ccccc2s1 | 1.34 | -1.54 | 0.225 | 1.91 | 0.487 | 0.0017 | 1.52 | 0.0044 | 0.699 | 0.885
COc1ccc([Si](C)(C)[C@H]2[C@H](CC(=O)N3CCC[C@H]3CO)O[C@@]3(C(=O)N(Cc4ccc(N5CCC5=O)cc4)c4ccccc43)[C@@H]2C)cc1 | 1.13 | -1.88 | 0.794 | 0.865 | 0.0623 | -0.0735 | -0.0709 | -0.484 | 1.53 | 1.79
CCOC(=O)C[C@H]1[C@H](OC(=O)c2ccc(-c3ccccc3)cc2)[C@@H](NC(=O)Cc2ccc(OC)cc2)c2cc(OCCCO)ccc2N1C(=O)Cc1ccc(OC)cc1 | 0.102 | -0.261 | -0.0069 | 0.655 | 0.767 | -0.0114 | 0.0952 | 0.0759 | 0.456 | 0.913
CC(C)=CCCC(C)=CC(O)C1C=CC2C(=O)N(c3ccccc3)C(=O)C2N1Nc1ccccc1F (stereo not given) | 0.961 | -1.43 | -0.0742 | 1.67 | -0.132 | -0.171 | -0.414 | -0.196 | 2.19 | 0.529
O=C1OCCC/C=C\[C@H]2OC34C=CCN(c5ccc6ccccc6c5)C(=O)[C@H]3N(CCCO)C(=O)[C@@H]4C12 (stereo not given in full) | -0.148 | -0.0935 | -0.548 | -0.371 | 0.0048 | -0.124 | 0.184 | 0.0014 | -0.387 | -0.766
CCOC(=O)C[C@H]1[C@H](OC(=O)c2ccc(-c3ccccc3)cc2)[C@@H](NC(=O)CC(C)C)c2cc(OCCCO)ccc2N1C(=O)c1ccccc1 | 1.07 | -1.96 | 0.0613 | 0.232 | 0.462 | -0.0718 | -0.2 | -0.1 | 0.266 | 0.198
O=C1NC(=O)C2C1C=CC(C(O)c1ccccn1)N2Nc1ccc(Cl)cc1Cl (stereo not given) | 0.553 | 0.812 | 0.0905 | 1.46 | 0.819 | -0.16 | 0.171 | 0.383 | 0.422 | -0.0671
O=C1C[C@@](C(=O)NCC(F)(F)F)(c2ccc([N+](=O)[O-])cc2)[C@@H](c2ccc(CO)cc2)N1CC12CC3CC(CC(C3)C1)C2 | 0.913 | -3.33 | 0.309 | 0.835 | 0.569 | 0.0044 | 0.315 | 0.542 | 1.31 | 0.987
CCCCCCCCCCC(O)C1C=CC2C(=O)N(C)C(=O)C2N1Nc1cc(OC)c(OC)c(OC)c1 (stereo not given) | -0.298 | -2.01 | -1.11 | 1.82 | 1.39 | -0.0529 | -0.0398 | 0.837 | -0.232 | 0.229
CN1C(=O)[C@@]2(Cc3ccccc3)N=C(c3ccc(OCCCO)cc3)O[C@H]2c2ccccc21 | 1.3 | -2.57 | 0.879 | 0.329 | 0.458 | -0.0495 | 0.0372 | 1.26 | 0.344 | 0.846
CC1(C)C(=O)C(c2ccccc2)=C2CN3C(=O)N(CCc4ccccc4)C(=O)C3(Cc3ccc(C(F)(F)F)cc3)C=C21 (stereo not given) | 1.19 | -1.66 | -0.668 | 1.36 | 0.858 | 0.0226 | 1.05 | 1.8 | 0.393 | 0.234
COc1ccc([Si](C)(C)[C@H]2[C@H](CCO)O[C@@]3(C(=O)N(Cc4ccccc4)c4ccc(N5CCOC5=O)cc43)[C@@H]2C)cc1 | 0.27 | -4.13 | 0.28 | 0.284 | 0.299 | -0.0239 | 0.0062 | 0.325 | 0.673 | 0.0997
COCCCNC(=O)[C@@H]1c2ccccc2C(=O)N(C2Cc3ccccc3C2)[C@H]1c1ccc(CO)cc1 | 0.661 | -0.689 | 0.173 | -0.362 | -0.518 | -0.152 | -0.229 | -0.532 | 0.685 | -0.0047
Cc1nc2cc(Br)ccc2c(=O)n1Cc1cccc(O)c1 | 0.804 | 0.201 | 0.874 | 0.523 | 0.302 | -0.0263 | -0.0946 | 0.761 | 1.21 | -0.0871
CC(C)CNC(=O)[C@@]1(C)c2ccccc2C(=O)N(Cc2cc(C(F)(F)F)cc(C(F)(F)F)c2)[C@H]1c1ccc(CO)cc1 | 0.267 | -0.447 | -0.557 | -0.438 | 0.507 | -0.175 | -0.291 | -0.318 | 0.0492 | -0.0153
CCCC=C(CCC)[C@@H](NC(=O)CCc1ccccc1)c1ccc(C(F)(F)F)cc1 | 1.36 | -1.51 | -0.203 | 1.58 | 1.03 | 0.451 | 0.93 | 0.555 | 1.11 | 1.23

Reference: PubChem BioAssay
